Measurements as given in PubChem BioAssay (Tox21).
Records with an inconclusive call do not appear. Active and inactive are the calls of the source. Unless noted, the call rests on the fitted dose curve; in most records, active means well fitted curve in the direction sought with a large enough effect in the repeat runs; inconclusive means weak or mixed curves; inactive means no such curve, though single readings can be large; an effect the other way counts as inactive or inconclusive.

What was measured:
[1] = target: Estrogen receptor beta (Homo sapiens) (UniProt Q92731); experiment: qHTS assay to identify small molecule agonists of the estrogen receptor beta (ER-beta) signaling pathway (AID 1259377; active means well fitted activation curve with a large enough effect in the signal ratio in the repeat runs, not every such curve was filed as active; the % refers to the signal ratio)
Procedure, shortened: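 In HEK293T cells bearing a UAS-beta-lactamase reporter under ER-beta control, DMSO-delivered compounds were incubated for 16 hr at 37C. Activity was detected as fluorescence 2 hours after LiveBLAzer B/G FRET substrate addition.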

[2] = target: Estrogen receptor beta (Homo sapiens) (UniProt Q92731); experiment: qHTS assay to identify small molecule antagonists of the estrogen receptor beta (ER-beta) signaling pathway (AID 1259378; active means well fitted inhibition curve with a large enough effect in the signal ratio in the repeat runs, not every such curve was filed as active; the % refers to the signal ratio)
Procedure, shortened: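 ER-beta-UAS-bla HEK293T cells in 2% charcoal-stripped FBS medium treated with compound plus 1nM final 17-beta-estradiol for 16 hr at 37C. Beta-lactamase reporter read by FRET substrate fluorescence after 2 hours at room temperature.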

[3] = qHTS assay to identify small molecule agonists of the androgen receptor (AR) signaling pathway in the presence of an antagonist - cell viability counter screen (AID 1259379);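 further: MDA-kb2 human breast cancer cells carrying an MMTV luciferase reporter; series mostly up to about 92 µM; nearly all actives have a fitted effect of over 25% in size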
Procedure, shortened: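 MDA-kb2 human breast carcinoma cells (stable MMTV-luciferase, AR/GR responsive) were seeded 3,000 cells/well, pre-incubated 5 hr at 37C without CO2, then given 3.0uM nilutamide and compounds at 15 concentrations for 16 hr. Viability was read by CellTiter-Fluor fluorescence.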

[4] = qHTS assay to identify small molecule agonists of the estrogen receptor beta (ER-beta) signaling pathway - cell viability counter screen (AID 1259380); further: nearly all actives have a fitted effect of over 30% in size; further: potency means the concentration at half of the fitted maximal effect
Procedure, shortened: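 ER-beta-UAS-bla HEK293T cells in medium with 2% charcoal-stripped FBS were preincubated 6 hr at 37C, dosed with compound in DMSO for 16 hr, then after the bla read, CellTiter-Glo was added for 30 min at room temperature; luminescence recorded.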

[5] = qHTS assay to identify small molecule antagonists of the estrogen receptor beta (ER-beta) signaling pathway - cell viability counter screen (AID 1259382); further: nearly all actives have a fitted effect of over 55% in size; further: potency means the concentration at half of the fitted maximal effect
Procedure, shortened: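 ER-beta-UAS-bla HEK293T cells (2,000/well, 2% charcoal-stripped FBS) were pre-incubated 6 hr at 37C, then given compound plus 1nM final 17-beta-estradiol for 16 hr. Viability was read in the same wells by CellTiter-Glo luminescence after 30 min at room temperature.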

[6] = target: Estrogen receptor (Homo sapiens) (UniProt P03372); experiment: qHTS assay to identify small molecule agonists of the estrogen receptor alpha (ER-alpha) signaling pathway in the presence of an antagonist (AID 1259383; calls by dose curve; further: top concentration of the series differs between compounds; nearly all actives have a fitted effect of over 15% in size)
Procedure, shortened: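 VM7Luc4E2 cells (endogenous full-length ER-alpha, 4×ERE-luciferase) were precultured 5 days in phenol red-free medium with 10% charcoal-stripped FBS, given 10.0nM ICI-182,780 (final), then treated with compounds at 15 concentrations for 22hr at 37C; luminescence read with ONE-Glo.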

[7] = qHTS assay to identify small molecule agonists or antagonists of the thyroid stimulating hormone receptor (TSHR) signaling pathway - wild type cell line counter screen (AID 1259384; calls by dose curve)
Procedure, shortened: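 Wild-type Hek293 cells, 800/well, 18 h at 37C, then compound with Ro20-1724 for 30 min RT. cAMP by HTRF (cAMP-d2/anti-cAMP cryptate), 1 h RT, fluorescence read. 15 concentrations, triplicates.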

[8] = target: Thyrotropin receptor (Homo sapiens) (UniProt P16473); experiment: qHTS assay to identify small molecule antagonists of the thyroid stimulating hormone receptor (TSHR) signaling pathway (AID 1259385; calls by dose curve; further: nearly all actives have a fitted effect of over 20% in size)
Procedure, shortened: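 TSHR-HEK293 cells (800/well) plated 18 h, then compounds with Ro20-1724 and TSH at 1.5 ng/mL final, 30 min at room temperature. cAMP quantified by HTRF (cAMP-d2/anti-cAMP-cryptate, 1 h); 15 concentrations in triplicate.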

[9] = qHTS assay to identify small molecule agonists of the estrogen receptor alpha (ER-alpha) signaling pathway in the presence of an antagonist - cell viability counter screen (AID 1259386);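 further: series mostly up to about 92 µM; cells exposed to compounds for 22 h at 37 °C before the viability read; nearly all actives have a fitted effect of over 30% in size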
Procedure, shortened: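 VM7Luc4E2 cells (endogenous full-length ER-alpha, 4×ERE-luciferase) were held 5 days in phenol red-free medium with 10% charcoal-stripped FBS, plated, then given 10.0nM ICI-182,780 and compounds at 15 concentrations for 22hr at 37C; viability read by CellTiter-Fluor fluorescence.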

[10] = target: Progesterone receptor (Homo sapiens) (UniProt P06401); experiment: qHTS assay to identify small molecule agonists of the progesterone receptor (PR) signaling pathway (AID 1346784; calls by dose curve; further: nearly all actives have a fitted effect of over 30% in size)
Procedure, shortened: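 Using charcoal-stripped serum (2%) to limit endogenous steroids, PR-UAS-bla HEK 293T cells received compounds for 16 hr at 37C after 6 hr plating; beta-lactamase FRET fluorescence was recorded following 2 hr substrate loading at room temperature.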

[11] = qHTS assay to identify small molecule antagonists of the progesterone receptor (PR) signaling pathway - cell viability counter screen (AID 1346798); further: nearly all actives have a fitted effect of over 50% in size; further: potency means the concentration at half of the fitted maximal effect
Procedure, shortened: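 ATP content as viability readout: CellTiter-Glo luminescence, 30 min room temperature, in PR-UAS-bla HEK293T cells after 16 hr compound/R5020 treatment at 37C and 5% CO2.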

[12] = qHTS assay to identify small molecule agonists of the progesterone receptor (PR) signaling pathway - cell viability counter screen (AID 1346799; calls by dose curve; further: nearly all actives have a fitted effect of over 45% in size)
Procedure, shortened: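 Cytotoxicity in PR-bla HEK293T cells: 16 h compound, 37C; CellTiter-Glo added post-FRET read; luminescence after 30 min RT.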

[13] = qHTS assay to identify small molecule antagonists of the TGF-beta/Smad signaling pathway - cell viability counter screen (AID 1346824); further: nearly all actives have a fitted effect of over 50% in size
Procedure, shortened: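 SBE-bla HEK 293T cells, incubated overnight, then compound plus 0.25 ng/mL TGF-beta1 (stock added) for 5 hr at 37 C. Viability was read in the same wells by CellTiter-Glo luminescence after 30 min at room temperature.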

[14] = qHTS assay to identify small molecule agonists of the TGF-beta/Smad signaling pathway - cell viability counter screen (AID 1346829); further: top concentration of the series differs between compounds; nearly all actives have a fitted effect of over 45% in size
Procedure, shortened: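 Tox21 qHTS format: SBE-bla HEK 293T cells treated with DMSO-dissolved compounds for 5 hr; CellTiter-Glo luminescence after 30 min at room temperature.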

[15] = qHTS assay to identify small molecule agonists of the TGF-beta/Smad signaling pathway (AID 1346859; active means well fitted activation curve with a large enough effect in the signal ratio in the repeat runs, not every such curve was filed as active; the % refers to the signal ratio; further: series mostly up to about 77 µM)
Procedure, shortened: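 Stable Smad binding element-beta-lactamase HEK 293T cells; 5 hr compound exposure at 37 C under 5% CO2; 2 hr room-temperature substrate step; fluorescence excited at 405 nm, collected at 460 nm and 530 nm.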

[16] = target: Thyrotropin-releasing hormone receptor (Homo sapiens) (UniProt P34981); experiment: qHTS assay to identify small molecule antagonists of the thyrotropin-releasing hormone receptor (TRHR) signaling pathway (AID 1346877; active means well fitted inhibition curve with a large enough effect in the repeat runs, not every such curve was filed as active; further: series mostly up to about 51 µM)
Procedure, shortened: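 TRHR-expressing HEK293 cells were seeded, cultured 18 h at 37 °C, then loaded with calcium dye for 2 h. Compounds were pre-incubated 5 min at room temperature before 1 nM TRH (final) was added, and kinetic fluorescence was recorded for 3 min.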

[17] = target: Thyrotropin-releasing hormone receptor (Homo sapiens) (UniProt P34981); experiment: qHTS assay to identify small molecule agonists of the thyrotropin-releasing hormone receptor (TRHR) signaling pathway (AID 1346891; calls by dose curve; further: series mostly up to about 58 µM)
Procedure, shortened: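 In 1536-format, 1500 TRHR-Hek293 cells per well grew 18 h, took up calcium dye for 2 h at 37 °C, received compound, and were read kinetically; 15-point titrations, triplicates.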

[18] = qHTS assay to identify small molecule antagonists of the sonic hedgehog signaling (Shh) pathway (AID 1259369; calls by dose curve; further: nearly all actives have a fitted effect of over 45% in size)
Procedure, shortened: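 NIH/3T3-derived 3T3Gli1-Luc cells with stably integrated Gli1-Luc reporter were preincubated 4hr at 37 C, then given compounds in DMSO plus Shh conditioned medium and incubated 24hr. Firefly luciferase luminescence read after 30min reagent at room temperature.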

[19] = target: Progesterone receptor (Homo sapiens) (UniProt P06401); experiment: qHTS assay to identify small molecule antagonists of the progesterone receptor (PR) signaling pathway (AID 1346795; active means well fitted inhibition curve with a large enough effect in the signal ratio in the repeat runs, not every such curve was filed as active; the % refers to the signal ratio)
Procedure, shortened: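 Inhibition of R5020-induced (1 nM final) beta-lactamase reporter signal in PR-UAS-bla HEK293T cells was scored by FRET fluorescence after overnight (16 hr) compound treatment.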

Measured: Potency

Chain of Thyrotropin receptor (Homo sapiens) (P16473 whole entry, looked up): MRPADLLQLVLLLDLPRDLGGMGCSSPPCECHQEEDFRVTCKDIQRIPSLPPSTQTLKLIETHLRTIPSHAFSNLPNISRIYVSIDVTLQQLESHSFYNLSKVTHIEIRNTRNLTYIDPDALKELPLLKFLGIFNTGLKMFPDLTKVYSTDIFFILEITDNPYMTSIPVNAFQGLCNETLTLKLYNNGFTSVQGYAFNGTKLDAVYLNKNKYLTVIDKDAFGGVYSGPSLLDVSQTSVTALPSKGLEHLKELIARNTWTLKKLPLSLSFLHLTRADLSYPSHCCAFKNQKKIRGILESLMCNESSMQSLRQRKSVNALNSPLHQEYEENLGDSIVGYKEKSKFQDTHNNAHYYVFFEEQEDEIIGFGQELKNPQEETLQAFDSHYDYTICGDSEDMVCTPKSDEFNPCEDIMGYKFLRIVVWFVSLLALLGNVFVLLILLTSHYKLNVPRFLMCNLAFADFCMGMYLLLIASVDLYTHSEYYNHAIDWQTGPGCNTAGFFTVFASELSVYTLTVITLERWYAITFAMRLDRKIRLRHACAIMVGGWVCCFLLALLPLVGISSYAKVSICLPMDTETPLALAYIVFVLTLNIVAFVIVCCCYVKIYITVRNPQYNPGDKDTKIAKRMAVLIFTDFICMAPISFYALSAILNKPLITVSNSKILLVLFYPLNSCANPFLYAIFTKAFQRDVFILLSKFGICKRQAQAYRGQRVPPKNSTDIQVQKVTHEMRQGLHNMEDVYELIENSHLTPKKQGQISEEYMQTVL
Chain of Thyrotropin-releasing hormone receptor (Homo sapiens) (P34981 whole entry, looked up): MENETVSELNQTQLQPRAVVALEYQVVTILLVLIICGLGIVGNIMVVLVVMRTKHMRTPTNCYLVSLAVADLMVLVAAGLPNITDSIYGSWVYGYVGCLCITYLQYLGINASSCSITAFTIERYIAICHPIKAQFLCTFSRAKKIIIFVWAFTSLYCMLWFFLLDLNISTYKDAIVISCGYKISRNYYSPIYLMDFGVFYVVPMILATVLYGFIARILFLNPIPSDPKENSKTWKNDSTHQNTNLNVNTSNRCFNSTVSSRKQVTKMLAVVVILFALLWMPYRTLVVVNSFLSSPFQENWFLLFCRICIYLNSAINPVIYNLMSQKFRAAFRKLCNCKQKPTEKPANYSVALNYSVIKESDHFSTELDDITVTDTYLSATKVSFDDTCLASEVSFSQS
Chain of Estrogen receptor beta (Homo sapiens) (Q92731 whole entry, looked up): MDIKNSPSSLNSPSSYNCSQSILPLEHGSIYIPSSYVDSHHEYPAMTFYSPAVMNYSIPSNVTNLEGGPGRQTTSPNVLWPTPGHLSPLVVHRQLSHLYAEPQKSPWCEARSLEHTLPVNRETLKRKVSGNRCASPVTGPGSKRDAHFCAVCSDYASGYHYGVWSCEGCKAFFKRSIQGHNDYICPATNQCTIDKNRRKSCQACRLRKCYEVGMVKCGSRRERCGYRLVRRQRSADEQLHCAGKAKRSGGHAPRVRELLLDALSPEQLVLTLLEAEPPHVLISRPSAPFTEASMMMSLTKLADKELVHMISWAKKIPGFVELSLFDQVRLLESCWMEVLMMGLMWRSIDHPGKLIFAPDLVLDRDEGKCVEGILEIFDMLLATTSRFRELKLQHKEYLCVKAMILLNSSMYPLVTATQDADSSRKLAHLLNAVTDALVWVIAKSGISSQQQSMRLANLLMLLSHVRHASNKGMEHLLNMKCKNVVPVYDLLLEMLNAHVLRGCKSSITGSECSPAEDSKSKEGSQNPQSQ
Chain of Progesterone receptor (Homo sapiens) (P06401 whole entry, looked up): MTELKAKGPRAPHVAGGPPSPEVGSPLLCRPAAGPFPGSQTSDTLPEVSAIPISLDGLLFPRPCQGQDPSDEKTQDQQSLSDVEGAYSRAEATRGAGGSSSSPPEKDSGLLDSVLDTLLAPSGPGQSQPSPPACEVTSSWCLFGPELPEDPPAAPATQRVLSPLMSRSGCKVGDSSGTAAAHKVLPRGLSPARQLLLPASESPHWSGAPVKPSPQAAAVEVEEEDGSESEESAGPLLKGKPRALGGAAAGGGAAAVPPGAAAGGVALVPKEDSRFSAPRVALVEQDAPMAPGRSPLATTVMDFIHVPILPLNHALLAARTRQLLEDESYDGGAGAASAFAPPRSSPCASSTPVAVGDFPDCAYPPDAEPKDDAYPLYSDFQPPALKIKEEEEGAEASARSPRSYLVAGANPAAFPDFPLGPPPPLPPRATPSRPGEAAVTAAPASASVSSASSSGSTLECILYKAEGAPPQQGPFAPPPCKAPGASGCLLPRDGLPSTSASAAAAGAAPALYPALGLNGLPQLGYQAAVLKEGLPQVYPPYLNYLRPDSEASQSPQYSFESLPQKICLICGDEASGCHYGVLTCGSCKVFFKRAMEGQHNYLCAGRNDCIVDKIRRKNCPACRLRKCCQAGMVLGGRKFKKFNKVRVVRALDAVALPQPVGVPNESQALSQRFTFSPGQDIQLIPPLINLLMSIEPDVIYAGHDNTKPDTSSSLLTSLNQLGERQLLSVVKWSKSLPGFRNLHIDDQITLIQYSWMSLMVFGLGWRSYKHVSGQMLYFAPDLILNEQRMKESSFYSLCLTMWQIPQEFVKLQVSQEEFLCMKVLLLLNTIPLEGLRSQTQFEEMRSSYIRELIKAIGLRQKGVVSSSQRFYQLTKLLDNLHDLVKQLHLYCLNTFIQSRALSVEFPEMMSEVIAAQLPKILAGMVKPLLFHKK
Chain of Estrogen receptor (Homo sapiens) (P03372 whole entry, looked up): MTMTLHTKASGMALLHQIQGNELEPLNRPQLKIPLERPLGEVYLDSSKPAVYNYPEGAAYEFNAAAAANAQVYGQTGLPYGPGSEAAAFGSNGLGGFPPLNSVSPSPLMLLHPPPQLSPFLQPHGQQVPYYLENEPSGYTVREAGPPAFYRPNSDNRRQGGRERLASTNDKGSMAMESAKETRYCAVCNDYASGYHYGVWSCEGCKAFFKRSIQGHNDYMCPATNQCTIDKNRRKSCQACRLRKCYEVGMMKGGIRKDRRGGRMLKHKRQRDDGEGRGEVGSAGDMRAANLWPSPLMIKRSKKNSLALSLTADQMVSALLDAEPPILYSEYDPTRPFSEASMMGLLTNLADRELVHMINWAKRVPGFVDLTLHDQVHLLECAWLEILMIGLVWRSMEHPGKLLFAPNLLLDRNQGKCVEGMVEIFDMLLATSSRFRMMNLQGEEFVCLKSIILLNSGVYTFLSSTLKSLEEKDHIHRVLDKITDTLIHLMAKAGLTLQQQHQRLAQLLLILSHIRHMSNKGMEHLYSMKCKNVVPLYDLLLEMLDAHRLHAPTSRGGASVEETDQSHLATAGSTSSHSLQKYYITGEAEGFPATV

CCN(CC)CCc1nc(-c2ccccc2)no1
not listed: [18] | [19]
inactive: all other assays above

O=C(O)Cc1cc(I)c(Oc2ccc(O)c(I)c2)c(I)c1
not listed: [1] | [2] | [3] | [4] | [6] | [7] | [15] | [19]
inactive: all other assays above

COc1ccc([C@@H]2Sc3ccccc3N(CCN(C)C)C(=O)[C@@H]2OC(C)=O)cc1
active: [4] 15 µM | [5] 21.1 µM | [11] 21.1 µM
inactive: [18] | [7] | [8] | [9] | [10] | [13] | [14] | [15]

CC(C)(C)c1cc(CO)cc(C(C)(C)C)c1O
not listed: [2] | [4] | [9] | [12] | [18] | [19]
inactive: all other assays above

O=CNc1ccccc1
not listed: [6] | [7] | [8] | [18]
inactive: all other assays above

CC(=O)[C@@]1(O)CC[C@H]2[C@@H]3C[C@H](C)C4=CC(=O)CC[C@]4(C)[C@H]3CC[C@@]21C
not listed: [3] | [10] | [12] | [16] | [17] | [18] | [19]
inactive: all other assays above

CCCCCOC(=O)COc1cc(N2C(=O)C3=C(CCCC3)C2=O)c(F)cc1Cl
not listed: [4] | [16] | [17] | [18]
inactive: all other assays above

CC(=O)CC(=O)c1ccccc1
not listed: [7] | [8] | [12] | [18] | [19]
inactive: all other assays above

O=C1c2cccc(O)c2C(=O)c2c(O)cc(CO)cc21
not listed: [1] | [2] | [3] | [4] | [9] | [15] | [19]
inactive: all other assays above
